Source: PubChem BioAssay (several laboratories)
STAT1 inh: STAT1 signaling inhibition; NIH 3T3 STAT1-luciferase reporter, IFN-gamma, luminescence; inhibition, % at 5.5 µM; 0.35% of 200,000 active;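 active means inhibition above a set limit, the mean inhibition across all tested compounds plus 3 SD, cut at about 34% in these data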;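 further: 0% = IFN-gamma with DMSO and 100% = IFN-gamma with 300 µM nifuroxazide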
PPC-1+TRAIL kill: PPC-1 cancer cell killing with TRAIL present. PPC-1 cells + TRAIL, ATPLite viability luminescence. cell killing (% activity), % at 4 µM or 5 µM. 0.41% of 220,000 active. AID 1443;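 active means cell killing above 50% in the first pass at 4 µM, then a duplicate retest at 5 µM averaging 50% or more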;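 further: plate controls were cells with TRAIL plus DMSO for no effect and medium-only wells lacking cells for full effect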
STAT3 blocker: inhibitors of IL-6 induced STAT3 signaling. 0.89% of 190,000 active. inhibition, % at 5.5 µM. U3A cells, IL-6 STAT3-luciferase reporter, luminescence; host cell line lacks STAT1;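 active means inhibition above the mean inhibition across all screened compounds plus 3 SD, cut at about 44% in these data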;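 further: 0% = DMSO only wells and 100% = 100 µM nifuroxazide control wells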
Platelet DG rel: modulates dense granule release in human platelets; inhibition, %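 (compounds screened at 7.5 µM in platelet-rich plasma)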; 0.22% of 300,000 active; human platelet-rich plasma, SFLLRN dense granule ATP release, luminescence;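 active means mean replicate score, as percent of positive control, at or above 50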
TRAIL sens C8: sensitizes caspase-8 expressing cells to TRAIL; NB7+C8 cells + TRAIL, ATPlite viability luminescence; inhibition (viability loss, TRAIL sensitization), % at 10 µM; 1% of 360,000 active; AID 624354;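 active means compounds causing at least 50% loss of cell viability in the single-dose screen, relative to plate controls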
* = called active by the depositor; nt = no result given. Compounds with a hit are over-represented: about 1.6% of the library has one in this group of screens.

SMILES	STAT1 inh	PPC-1+TRAIL kill	STAT3 blocker	Platelet DG rel	TRAIL sens C8
CN(c1ccccc1)S(=O)(=O)c1cccc(NC(=O)c2ccc(Cl)c([N+](=O)[O-])c2)c1	nt	nt	nt	nt	21
Cc1onc(-c2c(F)cccc2Cl)c1C(=O)Nc1nc2ccccc2[nH]1	-8	-11	-12	-6	49*
CC(=O)c1cccc(NC(=O)CSc2ccc(-c3ccc4c(c3)OCO4)nn2)c1	3	28	9	5	64*
Cc1ccc(-c2nc3ccccc3n2C)o1	-32	45	26	25	34
COc1ccc(C(=O)N/N=C/c2sc3ccccc3c2O)cc1	12	38	17	-16	48
Cc1ccc(CNc2ccc(N3CCOCC3)cc2)s1	-49	15	0	9	68*
Cc1cc(N/N=C/c2ccccc2)nc(NCc2ccccc2)n1	-3	31	1	17	55*
O=c1c2ccccc2cnn1-c1ccc2ccccc2c1	-34	7	20	-2	51*
COC(=O)N1CCC2CC1c1c(Cl)cccc12 (centres undefined)	nt	nt	nt	nt	0
COc1ccc(C(O)c2ncc(-c3ccccc3)[nH]2)c(OC)c1 (centres undefined)	nt	nt	nt	nt	-8
Cc1ccccc1S(=O)(=O)NC(=O)C1(C)CCN1C(=O)C1(c2ccccc2)CC1 (centres undefined)	nt	nt	nt	nt	10
COc1ccc2nc(NC(=O)c3ccccc3C(=O)O)sc2c1	nt	nt	nt	3	15
CN(C)c1ccc(C=c2c3cc(O)ccc3n3c2cc(-c2ccccc2)[n+]3C)cc1	nt	nt	nt	nt	51*
Cc1onc(C(=O)N2CCC(Cc3ccccc3)CC2)c1[N+](=O)[O-]	nt	nt	nt	-1	92*
CC1(C(=O)NCCCN2CCCC2=O)CCN1CCc1ccccc1 (centres undefined)	nt	nt	nt	nt	2
Cc1ccc(C(=O)N2CCNC(=O)C2CC(=O)Nc2ccccc2)cc1 (centres undefined)	nt	nt	nt	17	-2
Cc1cccc(C(=O)O/N=C(\N)c2ccccn2)c1	nt	nt	nt	26	87*
COc1ccc(C(=O)Nc2cc(OC)c(NC(=O)c3ccco3)cc2OC)cc1	-7	-5	11	-13	-23
COc1ccccc1C(CNC(=O)CN1C(=O)NC(C)(c2ccc3ccccc3c2)C1=O)N1CCCC1 (centres undefined)	nt	nt	nt	nt	-2
COc1ccc(-c2cc3c(=O)n(CC(=O)N4CCCCC4)ncn3n2)cc1	nt	nt	nt	1	16
Nc1nc(N)c2cc(S(=O)(=O)c3ccc4ccccc4c3)ccc2n1	nt	nt	nt	nt	72*
N/C(Cc1ccc(Cl)cc1)=N\OC(=O)c1ccc2ccccc2c1	-7	6	5	-5	95*
CCn1c(C)nc2cc(NC(=O)Nc3cccc(C(C)=O)c3)ccc21	nt	nt	nt	-5	56*
COc1ccc(-c2cc3nc4n(c(=O)c3s2)CCC4)cc1	65*	-11	92*	23	71*
CC(C)CC(NC(=O)c1ccc(Cl)cc1)C(=O)OCC(=O)c1ccc2c(c1)NC(=O)CO2 (centres undefined)	7	-6	3	1	73*
SMILES	STAT1 inh	PPC-1+TRAIL kill	STAT3 blocker	Platelet DG rel	TRAIL sens C8
O=C(CCS(=O)(=O)c1ccc(Br)cc1)Nc1ccccn1	-4	66*	9	8	-1
NC(Cc1ccccc1)c1csc(Nc2nccc(C(F)(F)F)n2)n1 (centres undefined)	nt	nt	nt	nt	26
Cc1cc(C(=O)N2CCC2(C)C(=O)O)c(C)o1 (centres undefined)	nt	nt	nt	nt	1
CSCCC(NC(=O)c1ccc(Cl)c([N+](=O)[O-])c1)C(=O)N1CCN(C/C=C/c2ccccc2)CC1 (centres undefined)	nt	nt	nt	-18	65*
CCC(=O)Nc1cccc(-c2ccc(N3CCCCC3)nn2)c1	nt	nt	nt	7	83*
Nc1ccccc1C=C1Cc2ccccc2C1=O	nt	nt	nt	nt	48*
COc1ccc(/C=C2/CCC(CN3CCOCC3)C2=O)cc1 (centres undefined)	nt	nt	nt	nt	80*
C=CCOc1ccc(/C=C/C(=O)OCC(=O)NCc2ccco2)cc1	nt	nt	nt	0	13
O=c1[nH]c(=S)[nH]c2c1C(c1ccc(Cl)cc1)OC(CCc1ccccc1)C2 (centres undefined)	nt	nt	nt	nt	3
CNc1c2cccc(C)c2nc2c(C(=O)NCCN(C)C)cccc12	nt	nt	nt	nt	74*
C[C@H](O)[C@@H]1C(=O)N2CCc3c([nH]c4ccccc34)[C@@H]2C[C@@H]1N(C)S(=O)(=O)c1ccccc1	nt	nt	nt	nt	41
COc1cccc2c1C(=O)c1c(O)c3c(c(O)c1C2=O)C[C@@](O)(C(=O)CO)C[C@@H]3O[C@H]1C[C@H](N)[C@@H](O)[C@H](C)O1	nt	nt	nt	1	57*
O=C(Nc1ccc(N2CCOCC2)cc1)c1csc(COCCO)n1	nt	nt	nt	nt	55*
Cc1cccc2cc(-c3nc4ccc(C(=O)O)cc4[nH]3)c(=O)oc12	nt	nt	nt	11	54*
COc1ccc2nc3cc(Cl)ccc3c(Nc3cc(CN4CCCC4)c(O)c(CN4CCCC4)c3)c2n1	nt	nt	nt	0	79*
CC(C)(C)OC(=O)NCc1ccc(NC(=O)c2nc[nH]c2C(=O)NCCCCNC(=O)c2[nH]cnc2C(=O)Nc2ccc(CNC(=O)OC(C)(C)C)cc2)cc1	nt	nt	nt	nt	84*
O=c1[nH]c2cc3c(cc2cc1CN(CCc1ccccc1)Cc1nnnn1C1CCCC1)OCCO3	-10	16	-6	50*	nt
Cc1cc(OC(=O)c2ccccc2Br)cc(=O)n1C	39*	7	26	-4	6
Cn1nc(C(=O)NCC(=O)Nc2ccc(F)c(F)c2)ccc1=O	nt	nt	nt	nt	5
COc1cccc(-n2c(SCC(=O)N3CCCCC3)nc3c([nH]c4ccccc43)c2=O)c1	9	4	nt	-9	54*
COc1ccc(-n2ncc3c(N(C)C4CCCCC4)ncnc32)cc1	nt	nt	nt	1	85*
CCc1ccc(OCC(=O)O/N=C(\N)c2ccccn2)cc1	nt	0	nt	-4	15
CN(c1ccccc1)S(=O)(=O)c1ccc(C(=O)N2CCN(c3ccccc3)CC2)cc1	nt	nt	nt	nt	-12
O=C(CSc1nnc(-c2ccc(O)cc2)o1)N1CCOCC1	-17	6	3	4	-4
COc1ccc(C2C3=C(Nc4ncnn42)c2ccccc2CCC3)cc1 (centres undefined)	6	-6	8	-8	1
SMILES	STAT1 inh	PPC-1+TRAIL kill	STAT3 blocker	Platelet DG rel	TRAIL sens C8
CCOC(=O)[C@]12CCC=C1N(CCC1=CCCCC1)C(=O)[C@H](CC(=O)N1CCCCC1)C2	nt	nt	nt	nt	-13
CNc1cc(-c2ccc(CC#N)cc2)ncn1	nt	nt	nt	nt	15
CCOC(=O)c1sc(NC(=O)c2ccc(CC)s2)nc1C	-29	29	5	-1	26
Cn1c(=N)n(CC(=O)c2ccc(Cl)c(Cl)c2)c2ccccc21	nt	nt	nt	9	66*
Cc1cccc(-c2noc(-c3csc([C@@H]4C[C@H](O)[C@@H](CO)O4)n3)n2)c1	nt	nt	nt	nt	51*
CCOc1ccc(Nc2cc3n(c(=O)n2)CCc2cc(OC)c(OC)cc2-3)cc1	nt	nt	nt	9	5
